Source: PubChem BioAssay (NCATS)
Several values for one entry are separate records, joined by “and”; a condition that tells them apart may be missing. Equal entries are not always repeated. Records with an inconclusive call do not appear. Activity calls are given as the source filed them. Unless noted, the call rests on the fitted dose curve; in most records, active means well fitted curve in the direction sought with a large enough effect; inconclusive means small, poorly fitted or top-dose-only effect, or another doubt; inactive means no such curve, though single readings can be large; an effect the other way counts as inactive or inconclusive.

Key:
[1] = qHTS of Trypanosoma Brucei Inhibitors: LOPAC Validation (AID 624147); further: 0% is about no effect
In short: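 In this concentration-response screen, enzyme-free wells defined baseline while DMSO plates tracked drift. Each reaction combined TbPYK, substrate, compound and 130 uM ADP for 45 min at room temperature. Kinase-Glo Plus luminescence gave the signal.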

[2] = target: Glucagon-like peptide 1 receptor (Homo sapiens) (UniProt P43220); assay: qHTS of GLP-1 Receptor Agonists: LOPAC Validation (AID 624148);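 further: 0% is about no effect; higher luminescence signal means agonism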
Sequence of Glucagon-like peptide 1 receptor (Homo sapiens) (P43220 whole entry, looked up): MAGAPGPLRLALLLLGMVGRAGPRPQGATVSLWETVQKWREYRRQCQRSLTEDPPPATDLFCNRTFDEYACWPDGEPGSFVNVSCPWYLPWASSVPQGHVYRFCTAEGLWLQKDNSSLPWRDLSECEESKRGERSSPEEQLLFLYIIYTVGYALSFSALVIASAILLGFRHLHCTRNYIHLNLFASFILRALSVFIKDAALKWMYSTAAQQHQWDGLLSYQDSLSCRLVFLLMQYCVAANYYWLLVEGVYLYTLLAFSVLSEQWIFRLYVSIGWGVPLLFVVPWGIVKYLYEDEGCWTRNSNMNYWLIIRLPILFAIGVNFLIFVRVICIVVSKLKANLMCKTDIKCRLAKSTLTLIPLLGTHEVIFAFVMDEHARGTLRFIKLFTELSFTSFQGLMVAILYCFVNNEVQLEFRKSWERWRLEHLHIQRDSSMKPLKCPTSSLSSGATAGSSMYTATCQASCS
In short: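 HEK293 cells stably co-expressing GLP-1R and a cAMP-responsive luciferase reporter, plated 12 hours before compound, then incubated 4-6 hr at 37 deg C. Luminescence read 12 min after detection reagent.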

[3] = qHTS of Nrf2 Activators: LOPAC Validation (AID 624149); further: 0% is about no effect
In short: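 Luminescence read-out of ARE-luciferase activation: AREc32_Fluc cells treated with compounds for 24 hr at 37 deg C, then lysed with Steady-Glo for 30 min at room temperature before reading.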

[4] = HTS Assay for Allosteric Antagonists of the Human D2 Dopamine Receptor: Hit Validation in HTRF (AID 624455);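 further: stable D1 dopamine receptor cell line scored for blocking the D1 response; on the % scale 0 is the no-effect control and ±100 the full control effect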
In short: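 First, antagonism was screened by calcium flux in a force-coupled, inducible Hek293 Trex D2 line challenged with EC80 dopamine. Hits then went into an HTRF assay in cells stably expressing D1, testing inhibition of the D1 response.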

[5] = target: Glutaminase kidney isoform, mitochondrial (Homo sapiens) (UniProt O94925); assay: qHTS for Inhibitors of Glutaminase (GLS): LOPAC Validation (AID 624146); further: nearly all actives have a fitted effect of over 60% in size; further: potency means the concentration at half of the fitted maximal effect
Sequence of Glutaminase kidney isoform, mitochondrial (Homo sapiens) (O94925 whole entry, looked up, canonical isoform): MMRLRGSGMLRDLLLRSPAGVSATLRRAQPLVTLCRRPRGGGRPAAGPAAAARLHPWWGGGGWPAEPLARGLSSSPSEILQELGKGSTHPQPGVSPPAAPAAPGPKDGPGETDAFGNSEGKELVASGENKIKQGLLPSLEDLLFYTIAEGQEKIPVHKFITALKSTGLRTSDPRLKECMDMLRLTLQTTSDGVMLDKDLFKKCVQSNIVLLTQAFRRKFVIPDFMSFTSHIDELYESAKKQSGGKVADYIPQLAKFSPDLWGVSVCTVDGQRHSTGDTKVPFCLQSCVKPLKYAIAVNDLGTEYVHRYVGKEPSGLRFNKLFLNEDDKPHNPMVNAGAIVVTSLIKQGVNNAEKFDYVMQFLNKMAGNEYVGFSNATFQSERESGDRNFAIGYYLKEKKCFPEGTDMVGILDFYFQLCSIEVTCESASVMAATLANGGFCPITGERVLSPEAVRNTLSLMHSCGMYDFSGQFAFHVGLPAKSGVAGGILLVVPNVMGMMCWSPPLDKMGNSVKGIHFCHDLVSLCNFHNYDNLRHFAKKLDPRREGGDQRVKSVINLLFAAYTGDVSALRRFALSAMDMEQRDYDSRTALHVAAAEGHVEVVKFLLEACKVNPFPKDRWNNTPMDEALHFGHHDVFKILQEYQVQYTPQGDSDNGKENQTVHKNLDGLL
In short: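 Compounds were pin-transferred onto hKGA, after which L-glutamine (1 mM solution) and a detection mix of glutamate oxidase, HRP and Amplex Red were added. Initial and 30 min RT fluorescence reads were collected.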

[6] = target: Peroxisome proliferator-activated receptor alpha (Homo sapiens) (UniProt Q07869); assay: qHTS assay for small molecule agonists of the peroxisome proliferator-activated receptor alpha (PPARalpha) signaling pathway (AID 651778); conditions: PathHunter PPARalpha complementation, chemiluminescence, 6 h; stronger effect = higher value; further: % of control where 0% means no effect
Sequence of Peroxisome proliferator-activated receptor alpha (Homo sapiens) (Q07869 whole entry, looked up, the tested form may be a part): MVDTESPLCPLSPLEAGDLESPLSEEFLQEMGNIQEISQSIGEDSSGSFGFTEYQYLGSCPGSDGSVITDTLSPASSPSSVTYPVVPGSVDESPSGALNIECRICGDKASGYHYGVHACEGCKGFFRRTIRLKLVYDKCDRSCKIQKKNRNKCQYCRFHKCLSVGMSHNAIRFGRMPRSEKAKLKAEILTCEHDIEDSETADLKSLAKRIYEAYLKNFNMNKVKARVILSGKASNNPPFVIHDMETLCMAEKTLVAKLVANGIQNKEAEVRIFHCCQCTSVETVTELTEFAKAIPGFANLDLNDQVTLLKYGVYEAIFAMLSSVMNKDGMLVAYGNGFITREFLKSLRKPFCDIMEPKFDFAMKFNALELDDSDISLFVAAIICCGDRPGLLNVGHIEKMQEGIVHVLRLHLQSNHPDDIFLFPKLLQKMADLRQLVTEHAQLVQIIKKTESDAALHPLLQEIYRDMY
In short: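 Enzyme-fragment complementation assay in which ligand-bound PPARalpha translocates and forms an active enzyme that generates chemiluminescence. Cells were plated overnight, exposed to compound for 6 hr at 37 C, and then given detection reagent for 60 min at room temperature.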

[7] = qHTS assay for small molecule activators of the p53 signaling pathway (AID 651743; active means well fitted activation curve with a large enough effect in the signal ratio, not every such curve was filed as active; the % refers to the signal ratio; further: series mostly up to about 92 µM; % of control where 0% means no effect); conditions: HCT-116 p53RE-bla, beta-lactamase FRET ratio, 16 h; activation: stronger effect = higher value
In short: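 p53RE-bla HCT-116 cells carrying a beta-lactamase reporter under p53 response elements were exposed to compounds for 16 hours at 37 C. Reporter activity read as fluorescence after 2 hours at room temperature with LiveBLAzer B/G FRET substrate.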

[8] = qHTS assay for small molecule disruptors of the mitochondrial membrane potential - 1 hr assay (AID 651754; calls by dose curve; further: nearly all actives have a fitted effect of over 35% in size; further: potency means the concentration at half of the fitted maximal effect)
In short: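 HepG2, 2,000 cells/well, overnight attachment; cpd or DMSO 1 hr, 37C/5% CO2; Mito-MPS dye 30 min, 37C; fluorescence monomer (490/535) and aggregate (540/590).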

[9] = qHTS assay for small molecule disruptors of the mitochondrial membrane potential - 5 hr assay (AID 651755; calls by dose curve; further: nearly all actives have a fitted effect of over 40% in size; further: potency means the concentration at half of the fitted maximal effect)
In short: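 HepG2 cells (2,000/well), attached overnight, exposed to compound 5 hr at 37C, then Mito-MPS dye 30 min. Fluorescence read for monomers (490/535 nm) and aggregates (540/590 nm).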

[10] = target: Tumor necrosis factor (Homo sapiens) (UniProt P01375); assay: qHTS assay to identify small molecules that stimulate Tumor Necrosis Factor-alpha (TNF-alpha) secretion (AID 651757; active means well fitted curve in the direction sought with a large enough effect in the signal ratio; the % refers to the signal ratio; further: 0% is about no effect)
Sequence of Tumor necrosis factor (Homo sapiens) (P01375 whole entry, looked up): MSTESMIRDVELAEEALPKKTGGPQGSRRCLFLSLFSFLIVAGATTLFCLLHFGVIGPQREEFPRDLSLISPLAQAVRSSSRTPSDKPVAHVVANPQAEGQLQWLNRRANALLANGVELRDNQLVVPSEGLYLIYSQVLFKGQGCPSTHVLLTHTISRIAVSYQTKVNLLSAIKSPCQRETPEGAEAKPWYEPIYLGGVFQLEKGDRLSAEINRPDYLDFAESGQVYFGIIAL
In short: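 Read-out is HTRF, a TR-FRET sandwich of cryptate- and XL665-labeled anti-TNF-alpha antibodies detecting cytokine secreted by THP-1 cells. Cells had been incubated with test compounds at 37 C for 17 hrs beforehand.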

[11] = qHTS assay for environmental chemicals that activate the Aryl hydrocarbon Receptor (AhR) signaling pathway (AID 651777); conditions: 1A2-DRE human hepatoma cells, luciferase, 24 h; activation: stronger effect = higher value; further: nearly all actives have a fitted effect of over 15% in size; further: potency means the concentration at half of the fitted maximal effect; on activation: % of control where 0% means no effect
In short: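 Induction of CYP1A2 transcription through AhR is detected by luciferase in 1A2-DRE hepatoma cells. Compounds or DMSO act for 24 hr at 37 C before a 30 min One-Glo step at room temperature.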

[12] = qHTS assay to identify small molecules that stimulate interleukin-8 (IL-8) secretion (AID 651758; active means well fitted activation curve with a large enough effect in the signal ratio; the % refers to the signal ratio; further: 0% is about no effect)
In short: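 THP-1 cells (2000/well) exposed to compound 16 h at 37 C; secreted IL-8 then detected by HTRF with cryptate- and XL665-labelled anti-IL-8 antibody pair after 1-3 h at room temperature.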

[13] = target: Nuclear receptor ROR-gamma (Homo sapiens) (UniProt P51449); assay: qHTS assay for small molecule antagonists of the retinoid-related orphan receptor gamma (ROR-gamma) signaling pathway (AID 651802);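 further: CHO cells with doxycycline-induced ROR-gamma expression; luciferase reporter luminescence driven by ROR response element; series mostly up to about 92 µM; on the % scale 0 is the no-effect control and ±100 the full control effect; nearly all actives have a fitted effect of over 60% in size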
Sequence of Nuclear receptor ROR-gamma (Homo sapiens) (P51449 whole entry, looked up): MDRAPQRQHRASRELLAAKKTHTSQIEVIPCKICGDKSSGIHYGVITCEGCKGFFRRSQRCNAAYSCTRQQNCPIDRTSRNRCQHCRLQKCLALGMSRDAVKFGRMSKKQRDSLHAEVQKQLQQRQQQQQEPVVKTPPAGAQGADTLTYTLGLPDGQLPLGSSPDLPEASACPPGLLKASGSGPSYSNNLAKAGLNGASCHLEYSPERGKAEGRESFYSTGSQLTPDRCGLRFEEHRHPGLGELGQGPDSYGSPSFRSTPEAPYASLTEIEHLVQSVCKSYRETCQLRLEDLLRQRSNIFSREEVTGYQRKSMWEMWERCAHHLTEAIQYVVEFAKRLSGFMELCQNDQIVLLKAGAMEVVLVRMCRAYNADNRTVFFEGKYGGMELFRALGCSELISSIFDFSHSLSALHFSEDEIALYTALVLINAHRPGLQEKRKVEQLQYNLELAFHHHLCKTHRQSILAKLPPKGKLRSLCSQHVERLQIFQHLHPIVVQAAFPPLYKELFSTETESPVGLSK
In short: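 CHO, TET-inducible ROR + RORE-LUC reporter, 1536-well qHTS. Compound pinned, doxycycline added, 16hr 37C/5% CO2. ONE-Glo, 30 min RT, luminescence; signal drop scored as antagonism.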

[14] = qHTS assay for small molecule agonists of the antioxidant response element (ARE) signaling pathway (AID 651741; active means well fitted activation curve with a large enough effect in the signal ratio; the % refers to the signal ratio; further: % of control where 0% means no effect)
In short: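 CellSensor ARE-bla HepG2 cells (2,000/well) carrying ARE-driven beta-lactamase, exposed 16 h at 37 C. LiveBLAzer B/G FRET substrate added for 2 h at room temperature; fluorescence intensity read.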

CN(C)[C@@H]1C(=O)C(C(N)=O)=C(O)[C@@]2(O)C(=O)C3=C(O)c4c(O)ccc(Cl)c4[C@@H](O)[C@H]3C[C@@H]12
inactive: outcome [1] | outcome [2] | outcome [3]

CCN1CCc2nc(N)oc2CC1
inactive: outcome [1] | outcome [2] | outcome [3] | Potency [4]

Cc1nc2c([nH]1)c(=O)n(C)c(=O)n2Cc1ccco1
inactive: Potency [5] | outcome [1] | outcome [3] | Potency [4]

CC(=O)[C@@]1(O)CC[C@H]2[C@@H]3CCC4=CC(=O)CC[C@]4(C)[C@H]3CC[C@@]21C
inactive: Potency [5] | outcome [1] | outcome [2] | outcome [3] | Potency [4] | max response [6] -2.31%

OCCN1CCN(CC/C=C2/c3ccccc3Sc3ccc(C(F)(F)F)cc32)CC1
inactive: Potency [5] | outcome [1] | outcome [3] | Potency [4]

COC(=O)[C@@H](N)Cc1ccc(O)c(O)c1
inactive: outcome [1] | outcome [2] | outcome [3]

CC(C)NCC(O)c1cc(O)cc(O)c1 (stereo unspecified)
inactive: outcome [1] | outcome [3] | Potency [4]
active: Potency [5] 7.08 µM

COc1cc2c(cc1OC)-c1cc(=Nc3c(C)cc(C)cc3C)n(C)c(=O)n1CC2
inactive: Potency [5] | outcome [1] | outcome [3] | Potency [4]

COC(=O)[C@H]1[C@H]2C[C@@H]3c4[nH]c5cc(OC)ccc5c4CCN3C[C@H]2C[C@@H](OC(=O)c2cc(OC)c(OC)c(OC)c2)[C@@H]1OC
active: Potency [5] 10 µM | Potency [8] 21.1 µM | Potency [9] 26.6 µM
inactive: outcome [1] | outcome [2] | outcome [3] | Potency [4] | activation [7] 3.91% and 8.14% | outcome [10] | activation [11] 3.95% and 8.69% | max response [6] 4.44% and 8.97%

CNCCCN1c2ccccc2CCc2ccccc21
inactive: Potency [5] | outcome [1] | outcome [2] | Potency [4]

CN/C(=C\[N+](=O)[O-])NCCSCc1ccc(CN(C)C)o1
inactive: Potency [5] | outcome [1] | outcome [2] | Potency [4]

COC(=O)C1=C(C)NC(C)=C(C(=O)OCCN(C)Cc2ccccc2)C1c1cccc([N+](=O)[O-])c1 (stereo unspecified)
inactive: outcome [1] | outcome [2] | Potency [4]

Brc1c(NC2=NCCN2)ccc2nccnc12
inactive: outcome [1] | outcome [2] | outcome [3] | Potency [4]

C[C@H](CS)C(=O)N1CCC[C@H]1C(=O)O
inactive: Potency [5] | outcome [1] | outcome [3] | Potency [4]

C[n+]1cc2c3c(ccc2c2ccc4cc5c(cc4c21)OCO5)OCO3
inactive: outcome [1] | outcome [2] | outcome [3]

NC(=Nc1ccccc1)Nc1ccccc1
active: Potency [11] 12.6 µM
inactive: activation [7] -3.94% and -5.84% | outcome [10] | Potency [12] | max response [6] -2.99% and 6.68% | Potency [13]

CCCCCCCC/C=C\CCCCCCCC(=O)NCc1ccc(O)c(OC)c1
inactive: outcome [1] | outcome [2] | outcome [3] | Potency [4]

CN(C)CCCN1c2ccccc2Sc2ccccc21
inactive: outcome [1] | outcome [2] | outcome [3] | Potency [4]

Cc1ccc(/C(=C\CN2CCCC2)c2ccccn2)cc1
inactive: Potency [5] | outcome [1] | outcome [2] | Potency [4]

CCn1nc(C(=O)O)c(=O)c2cc3c(cc21)OCO3
inactive: Potency [5] | outcome [1] | outcome [2] | Potency [4]

C[C@@H](O)[C@H]1C(=O)N2C(C(=O)O)=C(SCCN=CN)C[C@H]12
inactive: outcome [1] | outcome [2] | outcome [3] | Potency [4]

CN(C)CCCN1c2ccccc2Sc2ccc(C(F)(F)F)cc21
inactive: Potency [5] | outcome [2] | outcome [3] | Potency [4]

CCCCOCCOCCOCc1cc2c(cc1CCC)OCO2
inactive: Potency [14] | Potency [8] | Potency [9] | outcome [10] | activation [11] 5.54% and 1.27% | max response [6] -0.481% and -4.29%
